Measurements reported in PubChem BioAssay AID2205 (University of Pittsburgh Molecular Library Screening Center, 2009).
Hit rate of the full screen: of about 200,000 compounds, about 1,600 (0.8%) were called active. This is one part of a sample in which actives are shown more often than they occur.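 The calls were made as follows: active = plate Z-score above 3 for both tubulin-high and condensed-nucleus cell shares, with cell loss under 80%, at 10 µM; inactive = the rest, inconclusive results apart.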

Assay: microtubule stabilizers in HeLa cells, primary screen, imaging, high-content imaging (AID 2205);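 as to % tubulin-high responders: anti alpha tubulin signal scored within the nucleus-defined area of each cell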;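 as to toxicity: 0% = mean cell density of plate MIN control wells and 100% = no cells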
Details: HeLa tubulin immunostaining HCS, 24 h, at 10 µM; % Hoechst-high responders: measured here: nuclear condensation Hoechst responders, stronger effect = higher value, share of cells brighter than vehicle mean+2SD; % tubulin-high responders: stronger effect = higher value, share of cells brighter than vehicle mean+2SD; toxicity: measured here: cytotoxicity by cell density

Compound	% Hoechst-high responders [%]	% tubulin-high responders	toxicity [%]
COc1cccc2cc(S(=O)(=O)c3ccc(C)cc3)/c(=N/NS(=O)(=O)c3ccc(C)cc3)oc12	2.11	3.76% (inactive)	4.71
CCc1nc2ccccc2c(C(=O)NCc2ccc(OC)cc2)c1C	2.73	2.02% (inactive)	5.3
O=C(CN1CCC(O)(c2ccccc2)CC1)Nc1ccc2c(c1)OCCO2	1.61	5.34% (inactive)	10.9
CC(/C=N/NC(=O)c1cc(-c2ccc3ccccc3c2)n[nH]1)=C\c1ccco1	24.9	18.2% (active)	26.2
CCOc1ccc(NS(=O)(=O)c2ccc(C)c(C(N)=O)c2)cc1	2.61	1.97% (inactive)	4.14
CC(Oc1cccc(NC(=O)c2cccs2)c1)C(=O)c1ccccc1 (configuration not stated)	1.24	0.929% (inactive)	5.37
C=CCn1c(SCc2c(C)noc2C)nc2sc3c(c2c1=O)CCC(C)C3 (configuration not stated)	27.2	31.2% (active)	44.4
COc1ccc(C2NC(=S)NC3=C2CCc2ccccc23)cc1OC (configuration not stated)	3.43	3.22% (inactive)	5.09
CC(C(=O)NCC1CCCCC1)N(C)Cc1cccc(Cl)c1 (configuration not stated)	0.921	4.54% (inactive)	21.1
COC(=O)C1=C(Nc2ccc(C)cc2)C=C(C)C(C(=O)OC)C1c1ccc(F)cc1 (configuration not stated)	21.1	34.1% (active)	39.5
COc1ccc([N+](=O)[O-])cc1NC(=O)CC1SC(=Nc2cccc(C)c2C)N(/N=C(\C)c2ccc(C)cc2)C1=O (configuration not stated)	1.74	1.39% (inactive)	6.54
CCc1ccc(-n2c(=S)sc3c(=O)n(-c4ccccc4OC)c(=S)[nH]c32)cc1	2.26	4.15% (inactive)	6.79
O=C(N/N=C/c1c(Cl)[nH]c2ccccc12)c1sc2ccccc2c1Cl	42.8	18.9% (active)	32.3
Cc1cc(-c2csc(N)n2)c(C)n1Cc1ccccc1	3.06	0.459% (inactive)	7.95
O=C(Nc1ccn(Cc2ccccc2)n1)c1cccc(F)c1	3.02	4.62% (inactive)	3.61
COc1ccccc1CNC(=O)c1cc(=O)c2ccccc2o1	2.39	1.71% (inactive)	11.9
COc1ccc(NC(C(=O)Nc2cccc(C(C)=O)c2)c2ccccc2)cc1 (configuration not stated)	4.94	2.7% (inactive)	7.43
Cc1cc(-c2csc(N)n2)c(C)n1-c1ccccc1	2.12	6.37% (inactive)	3.22
CCN(CC)S(=O)(=O)c1ccc(N(C)CCc2ccc(OC)c(OC)c2)nc1	1.73	5.42% (inactive)	7.66
CCC(=O)/C=C1\Sc2ccccc2N1CC	0.853	4.83% (inactive)	6.64
Cc1cc(C)cc(C(=O)NCC(=O)OCC(=O)N2CCCCC2)c1	1.86	1.01% (inactive)	6.66
CS(=O)(=O)Nc1ccc(C2=NN(S(C)(=O)=O)C(c3cccs3)C2)cc1 (configuration not stated)	1.8	1.74% (inactive)	6.29
Cc1cc(NC(=O)CSc2nnc(Nc3ccccc3F)s2)no1	2.66	2.72% (inactive)	6.41
CCN(CC)c1ccc(NC(=O)c2ccc(Cl)nc2)cc1	27	43% (active)	38.6
C=CCSC1=C(C#N)C(c2cc(Br)c(O)c(OC)c2)CC(=O)N1 (configuration not stated)	5.45	1.66% (inactive)	9.07

Compound	% Hoechst-high responders [%]	% tubulin-high responders	toxicity [%]
CC(C)c1csc(CN2CCC(CO)(Cc3ccccc3)CC2)n1	1.55	3.05% (inactive)	6.68
c1ccc(CN=C2Nc3ccccc3CS2)nc1	1.84	4.7% (inactive)	4.5
O=S(=O)(c1cccc(C(F)(F)F)c1)N1CCN(c2cnccn2)CC1	2.29	4.64% (inactive)	6.14
C[n+]1ccccc1C1CCCC/C1=N\Nc1ccc([N+](=O)[O-])cc1[N+](=O)[O-] (configuration not stated)	1.98	5.56% (inactive)	5.84
Cn1cccc1/C=N/NC(=O)c1ccc(OC(F)(F)C(F)F)cc1	2.53	6.72% (inactive)	7.37
CCOC(=O)CSC1=C(C#N)C(c2ccco2)C(C(=O)OCc2ccccc2)=C(C)N1 (configuration not stated)	31.7	50.8% (active)	30
CCOC(=O)N1CCN(C(=O)c2ccccc2N(Cc2ccccc2)S(=O)(=O)c2ccc(OC)cc2)CC1	60.4	17.8% (active)	42.6
COc1cccc(-n2c(SCC(=O)NC3CCCCC3)nc3n[nH]c(C)c3c2=N)c1	11.3	18.4% (active)	62.6
C=C(C)COc1ccc(-c2n[nH]c(C)c2-c2ccccc2)c(O)c1	2.28	3.77% (inactive)	27.6
O=C(Nc1ccon1)c1sc2ccccc2c1Cl	2.6	2.29% (inactive)	5.2
COc1ccc(C(=O)Nc2ccc(F)cc2F)cc1	1.66	1.84% (inactive)	2.01
Cc1ccc(C2CC(=O)NC(SCC(=O)OCc3ccccc3)=C2C#N)o1 (configuration not stated)	13	33.6% (active)	51.7
CCCOC(=O)c1[nH]c2c(c1C)C(=O)CC(c1cccs1)C2 (configuration not stated)	49.4	25.2% (active)	48.6
O=C(CCn1ccc([N+](=O)[O-])n1)Nc1nccs1	2.43	6.18% (inactive)	8.86
CCOc1ccc(NC(=S)N2CCC(N(C)CC3CCCO3)CC2)cc1 (configuration not stated)	1.17	2.22% (inactive)	7.25
Cc1cccc(-c2ncc(CN3CCC(CO)(CCCc4ccccc4)CC3)cn2)c1	2.55	2.1% (inactive)	2.96
CN(NC(=O)c1ccccc1F)c1nc(C(F)(F)F)nc2ccccc12	59.1	12.1% (active)	32.2
CC(C)Cc1nc(Nc2ccc(S(=O)(=O)N3CCCC3)cc2)c2nnn(Cc3ccccc3)c2n1	2.68	3.7% (inactive)	11.3
COc1ccc(Nc2nc(-c3ccccc3)cs2)cc1	2.53	3.24% (inactive)	3.05
CC(C)OCCCNC(=O)c1cc(Sc2ccc(F)cc2)nc2ccccc12	1.81	1.25% (inactive)	6.52
O=S(=O)(c1ccc(F)cc1)N1CCN(C(=S)NCc2ccco2)CC1	3.02	4.87% (inactive)	5.01
Cc1ccc(CNC(=O)CCNS(=O)(=O)c2ccc(Br)s2)cc1	2.82	2.88% (inactive)	3.85
O=C(/C=C/c1ccc(Cl)c([N+](=O)[O-])c1)c1cccnc1	0.942	1.22% (inactive)	2.98
Cc1ccc(C2=Nc3c(ccc4ccccc34)C(c3ccncc3)=NN2)cc1	2.17	4.68% (inactive)	5.9
